Screening results (PubChem)
VDR inhibitor = Inhibitors of the vitamin D receptor (VDR): qHTS; Potency, µM, for the others: max response, negative = inhibition, hits mostly inhibitors; actives 0.93% (n = 400,000); VDR-SRC2-3 peptide fluorescence polarization, 2 h; note: potency is the fitted concentration of half-maximal effect
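The screen uses fluorescence polarization to detect compounds that interfere with recruitment of the SRC2-3 coactivator peptide to VDR; plates are read after 2 h at room temperature.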
GLS inhibitor = qHTS for Inhibitors of Glutaminase (GLS). Potency, µM (top dose mostly 45.5 µM), for the others: at the highest dose activity change, negative = inhibition, most hits filed as inhibitors. GLS enzymatic activity, qHTS titration. actives 0.21% (n = 410,000). Glutaminase kidney isoform, mitochondrial (Homo sapiens), O94925; note: potency is the fitted concentration of half-maximal effect
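Glutamate formation by hKGA was monitored fluorometrically using coupled glutamate oxidase, HRP and Amplex Red. Substrate was added as 1 mM L-glutamine solution; incubation was 30 min at RT after an initial read.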
PLK1 PBD inh = qHTS for Inhibitors of PLK1-PDB (polo-like kinase 1 - polo-box domain): Primary Screen | Potency, µM, without a hit: max response, negative = inhibition, hits mostly inhibitors | actives 2.8% (n = 360,000) | Plk1 PBD binding of FITC phosphopeptide, fluorescence polarization | Serine/threonine-protein kinase PLK1 (Homo sapiens), P53350; note: potency is the fitted concentration of half-maximal effect; series mostly up to about 57 µM; nearly all actives have a fitted effect of over 65% in size
PI4K2A inh = qHTS for small molecular inhibitors of PI4K2A | Phosphatidylinositol 4-kinase type 2-alpha (Homo sapiens), Q9BTU6 | purified PI4K2A, ADP-Glo luminescence, 1 h; stronger effect = lower value | activity change, negative = inhibition, % at 76.9 µM | actives 0.13% (n = 420,000) | AID 1346378, 2018; in the data active = activity change below about -50%; inconclusive = mostly about -30% to -49%;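 note: -100% = wells without enzyme as full effect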
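Compounds are screened against recombinant PI4K2A using PI as substrate and ATP, the latter dispensed at 300 microM. Reactions run one hour at ambient temperature before ADP-Glo detection; full inhibition defined by wells lacking enzyme.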
KAT2A inh = qHTS Assay for Inhibitors of GCN5L2 | Histone acetyltransferase KAT2A (Homo sapiens), Q92830 | GCN5L2 HAT assay, ThioGlo1 CoA-SH fluorescence | Potency, µM (series often up to 58.9 µM), without a hit: top-dose activity change, negative = inhibition, actives largely listed as inhibitors | actives 0.21% (n = 390,000); note: potency is the fitted concentration of half-maximal effect
Target sequence (Q92830 whole entry, looked up): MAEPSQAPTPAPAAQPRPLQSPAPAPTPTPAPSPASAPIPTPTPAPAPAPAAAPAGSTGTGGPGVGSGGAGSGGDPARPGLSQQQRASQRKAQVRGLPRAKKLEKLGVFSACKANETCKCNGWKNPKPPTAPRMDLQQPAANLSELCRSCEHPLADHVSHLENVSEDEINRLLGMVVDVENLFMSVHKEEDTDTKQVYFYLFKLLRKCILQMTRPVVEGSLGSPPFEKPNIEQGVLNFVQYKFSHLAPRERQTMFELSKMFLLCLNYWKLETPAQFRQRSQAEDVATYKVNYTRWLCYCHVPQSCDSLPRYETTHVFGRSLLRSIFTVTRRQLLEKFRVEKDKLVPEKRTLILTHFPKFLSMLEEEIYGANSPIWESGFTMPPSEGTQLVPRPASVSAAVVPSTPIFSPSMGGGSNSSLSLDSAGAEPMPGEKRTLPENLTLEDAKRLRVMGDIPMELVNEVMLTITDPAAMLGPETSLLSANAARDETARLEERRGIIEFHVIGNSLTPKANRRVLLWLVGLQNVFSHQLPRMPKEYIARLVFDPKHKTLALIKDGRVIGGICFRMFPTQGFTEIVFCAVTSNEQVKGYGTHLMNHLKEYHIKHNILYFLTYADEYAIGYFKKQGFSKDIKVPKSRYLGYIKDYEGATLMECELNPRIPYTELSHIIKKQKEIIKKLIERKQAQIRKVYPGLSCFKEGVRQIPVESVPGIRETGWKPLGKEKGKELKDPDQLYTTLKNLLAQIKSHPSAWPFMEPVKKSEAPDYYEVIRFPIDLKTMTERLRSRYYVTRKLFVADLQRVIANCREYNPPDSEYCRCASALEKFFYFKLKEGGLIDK
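GCN5L2 (20nM final) in 50mM HEPES, 0.1mM EDTA pH 7.5, 0.01% Tween-20 was preincubated 15 min at room temperature with compound, then given ThioGlo1 (50uM), H3(1-25) peptide (75uM) and acetyl-CoA (70uM); CoA-thiol fluorescence (Ex340/Em540) was read at 0 and 20 min.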
* = called active by the depositor; ? = inconclusive; · = not tested or not shown; [ ] = another dose, or the depositor's remark. Rows were chosen to be rich in hits. Some 3.1% of all compounds tested hit in one or more screens of this group. Unless noted, calls come from the whole dose curve; as a rule, active = well fitted curve in the direction sought with a large enough effect; inconclusive = small, poorly fitted or top-dose-only effect, or another doubt; inactive = no such curve, though single readings can be large; an effect the other way counts as inactive or inconclusive. Unless noted, % is set by controls: 0 for no effect and ±100 for the full control effect.

SMILES	VDR inhibitor	GLS inhibitor	PLK1 PBD inh	PI4K2A inh	KAT2A inh
N#CCC[C@@H]1CC[C@]2(CCCN(C(=O)c3ccco3)C2)O1	·	·	·	-1	·
CCC(C)n1c(NC(=O)c2ccccc2)c(C#N)c2nc3ccccc3nc21 (centres undefined)	?	4%	17%	-56*	-18%
COc1ccc(Cn2cc(CN3[C@@H](CC(C)C)COc4cccc(F)c4S3(=O)=O)nn2)cc1	·	·	·	2	·
CC1=C(c2ccc(C)cc2)S(=O)(=O)NC1=NCCCN1CCN(c2ccc(F)cc2)CC1	7%	11%	·	0	-5%
COc1ccccc1N1C(C)=CC(=C(C#N)c2nc3ccccc3s2)C=C1C	2%	-1%	?	0	-10%
CCN(CC)S(=O)(=O)c1ccc(O)c(NC(=O)c2ccc(N3CCOCC3)c([N+](=O)[O-])c2)c1	?	12%	21µM*	1	-10%
Nc1ncc(Br)cc1S(=O)(=O)Nc1cc(C(F)(F)F)cc(C(F)(F)F)c1	?	5%	30µM*	-5	-39%
FC(F)(F)c1ccccc1NC(=S)N1CCCCCC1	10%	-5%	-9%	-4	4%
S=c1[nH]nc(CCCc2n[nH]c(=S)o2)o1	-9%	0%	21µM*	-5	0%
O=C(CSc1nc2cc(S(=O)(=O)N3CCOCC3)ccc2o1)NC1CCCc2ccccc21 (centres undefined)	?	88%	6.7µM*	-7	-11%
Nn1c(C2COc3ccccc3O2)n[nH]c1=S (centres undefined)	?	5%	17µM*	-11	-17%
CC(C)(C)c1nnc2sc(SCC(=O)N3CCc4ccccc43)nn2c1=O	-12%	7%	27µM*	0	-3%
CCCn1cc(S(=O)(=O)c2ccc(OC)cc2)c(=O)c2cc(OCC)ccc21	2%	5%	-11%	3	-2%
Cc1ccc(NC(=O)c2ccc(-c3ccccc3)s2)cc1	1%	-10%	·	4	-5%
c1ccc(-c2csc3nnc(SCc4ccc5c(c4)OCO5)n23)cc1	79µM*	?	21µM*	-6	0%
COc1ccc(NC(=O)C(C)n2nc(-c3ccc(C)c(C)c3)ccc2=O)cc1OC (centres undefined)	6%	-6%	·	-5	-6%
NC(=O)c1c(NC(=O)C2CCCO2)sc2c1CCCC2 (centres undefined)	-28%	-14%	11µM*	-3	-14%
CN(C)CCCC(=O)c1ccc2c(c1)OCO2	-20%	2%	-10%	3	2%
O=C(O)CCCN=CC1=C(O)CNC1=O	?	3%	30µM*	-1	-1%
Cc1onc(-c2ccccc2)c1C(=O)N/N=C/c1c[nH]c2ccccc12	3%	-63%	24µM*	-10	-9%
Cc1cc(Br)ccc1NC(=O)c1ccc(-n2cncn2)c([N+](=O)[O-])c1	-1%	-6%	1%	0	-5%
Cc1cn(CC2COC(C)(C)O2)c(=O)[nH]c1=O (centres undefined)	-24%	?	6µM*	-15	-3%
CCOC(=O)C[n+]1c(C)sc2ccc(OC)cc21	?	31%	27µM*	?	-13%
CCc1nnc(NC(=O)c2ccc(S(=O)(=O)N(CC)Cc3ccccc3)cc2)o1	-20%	?	3µM*	-3	-16%
CC(=O)CSc1ncnc2sc3c(c12)CCC(C)C3 (centres undefined)	-2%	-1%	24µM*	-3	-12%
NC1=C(Br)C(=O)c2ccccc2C1=O	-3%	24%	-8%	-18	-1%
Cc1cccc(-c2ccc3ncnc(N(C)Cc4ccco4)c3c2)c1	·	·	·	·	-6%
O=Cc1cc(OCc2ccccc2)ccc1[B-](F)(F)F	20µM*	25%	-17%	-7	·
O=S(=O)(c1ccc(Oc2ccc3c(c2)OCO3)c(S(=O)(=O)N2CCOCC2)c1)N1CCOCC1	-5%	·	·	·	·
